JMJD2A Tudor inh = inhibitors of human JMJD2A Tudor domain; O75164; Potency, µM (titrated, usually from 114 µM), inactives show at the top dose activity change, negative = inhibition, actives largely listed as inhibitors; AlphaScreen JMJD2A-Tudor / H3K4me3 peptide binding; 4.4% of 390,000 active; also: potency is read from the fitted curve at half-maximal effect; % is scaled to controls: 0 for no effect and ±100 for the full control effect; nearly all actives have a fitted effect of over 50% in size
G9a block = blocks human histone lysine methyltransferase G9a | G9a H3K9 monomethylation, AlphaScreen, 2 h | 8.8% of 350,000 active | Potency, µM (doses to about 102 µM), for the others: at the top dose activity, negative = inhibition, most hits filed as inhibitors | AID 504332; also: potency is read from the fitted curve at half-maximal effect; % is scaled to controls: 0 for no effect and ±100 for the full control effect; nearly all actives have a fitted effect of over 75% in size
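Quantitative HTS format: methyltransferase activity on a biotin-tagged H3K9 peptide is measured by AlphaScreen, using a rabbit anti-monomethyl-H3K9 antibody with streptavidin donor and anti-IgG acceptor beads. Final levels are 20 nM enzyme, 500 nM peptide, 20 uM SAM; 2 h RT.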
CtBP-E1A blk = blocks the CtBP interaction with E1A | AlphaScreen GST-E1A/His-CtBP binding, 1536-well; stronger effect = lower value | activity change, % (concentration not given with the values) | 0.49% of 340,000 active | AID 651724; in the data active = activity change below about -65%; inconclusive = mostly about -30% to -63%; also: % is scaled to controls: 0 for no effect and ±100 for the full control effect
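Homogeneous bead-based format: GST-tagged E1A captured on glutathione donor beads, His-tagged CtBP on nickel acceptor beads; compounds precede bead addition by 2 h at 37 °C.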
HP1b chromo inh = HP1-beta chromodomain-methylated histone interaction inhibition; AID 540317; Potency, µM (doses to about 114 µM), inactives show at the top dose activity change, negative = inhibition, hits mostly inhibitors; AlphaScreen HP1-beta / biotin-H3K9me3 peptide binding; P83916; 0.56% of 390,000 active; also: potency is read from the fitted curve at half-maximal effect; nearly all actives have a fitted effect of over 70% in size
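AlphaScreen: HP1-beta (50 nM) preformed 30 min with biotin-H3(1-18)K9me3 peptide (50 nM) in PBS pH 7.4, 0.01% Tween-20. Compound added for 30 min at RT, then streptavidin donor/nickel chelate acceptor beads (10 ug/mL) for 30 min.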
BAZ2B inh = BAZ2B (human) inhibition; AID 504333; Potency, µM (highest dose often 114 µM), inactives show at the highest dose activity change, negative = inhibition, actives largely listed as inhibitors; AlphaScreen BAZ2B-H3K14Ac peptide displacement; Q9UIF8; 4.4% of 360,000 active; also: potency is read from the fitted curve at half-maximal effect; % is scaled to controls: 0 for no effect and ±100 for the full control effect; nearly all actives have a fitted effect of over 60% in size
Target sequence (Q9UIF8 whole entry, looked up): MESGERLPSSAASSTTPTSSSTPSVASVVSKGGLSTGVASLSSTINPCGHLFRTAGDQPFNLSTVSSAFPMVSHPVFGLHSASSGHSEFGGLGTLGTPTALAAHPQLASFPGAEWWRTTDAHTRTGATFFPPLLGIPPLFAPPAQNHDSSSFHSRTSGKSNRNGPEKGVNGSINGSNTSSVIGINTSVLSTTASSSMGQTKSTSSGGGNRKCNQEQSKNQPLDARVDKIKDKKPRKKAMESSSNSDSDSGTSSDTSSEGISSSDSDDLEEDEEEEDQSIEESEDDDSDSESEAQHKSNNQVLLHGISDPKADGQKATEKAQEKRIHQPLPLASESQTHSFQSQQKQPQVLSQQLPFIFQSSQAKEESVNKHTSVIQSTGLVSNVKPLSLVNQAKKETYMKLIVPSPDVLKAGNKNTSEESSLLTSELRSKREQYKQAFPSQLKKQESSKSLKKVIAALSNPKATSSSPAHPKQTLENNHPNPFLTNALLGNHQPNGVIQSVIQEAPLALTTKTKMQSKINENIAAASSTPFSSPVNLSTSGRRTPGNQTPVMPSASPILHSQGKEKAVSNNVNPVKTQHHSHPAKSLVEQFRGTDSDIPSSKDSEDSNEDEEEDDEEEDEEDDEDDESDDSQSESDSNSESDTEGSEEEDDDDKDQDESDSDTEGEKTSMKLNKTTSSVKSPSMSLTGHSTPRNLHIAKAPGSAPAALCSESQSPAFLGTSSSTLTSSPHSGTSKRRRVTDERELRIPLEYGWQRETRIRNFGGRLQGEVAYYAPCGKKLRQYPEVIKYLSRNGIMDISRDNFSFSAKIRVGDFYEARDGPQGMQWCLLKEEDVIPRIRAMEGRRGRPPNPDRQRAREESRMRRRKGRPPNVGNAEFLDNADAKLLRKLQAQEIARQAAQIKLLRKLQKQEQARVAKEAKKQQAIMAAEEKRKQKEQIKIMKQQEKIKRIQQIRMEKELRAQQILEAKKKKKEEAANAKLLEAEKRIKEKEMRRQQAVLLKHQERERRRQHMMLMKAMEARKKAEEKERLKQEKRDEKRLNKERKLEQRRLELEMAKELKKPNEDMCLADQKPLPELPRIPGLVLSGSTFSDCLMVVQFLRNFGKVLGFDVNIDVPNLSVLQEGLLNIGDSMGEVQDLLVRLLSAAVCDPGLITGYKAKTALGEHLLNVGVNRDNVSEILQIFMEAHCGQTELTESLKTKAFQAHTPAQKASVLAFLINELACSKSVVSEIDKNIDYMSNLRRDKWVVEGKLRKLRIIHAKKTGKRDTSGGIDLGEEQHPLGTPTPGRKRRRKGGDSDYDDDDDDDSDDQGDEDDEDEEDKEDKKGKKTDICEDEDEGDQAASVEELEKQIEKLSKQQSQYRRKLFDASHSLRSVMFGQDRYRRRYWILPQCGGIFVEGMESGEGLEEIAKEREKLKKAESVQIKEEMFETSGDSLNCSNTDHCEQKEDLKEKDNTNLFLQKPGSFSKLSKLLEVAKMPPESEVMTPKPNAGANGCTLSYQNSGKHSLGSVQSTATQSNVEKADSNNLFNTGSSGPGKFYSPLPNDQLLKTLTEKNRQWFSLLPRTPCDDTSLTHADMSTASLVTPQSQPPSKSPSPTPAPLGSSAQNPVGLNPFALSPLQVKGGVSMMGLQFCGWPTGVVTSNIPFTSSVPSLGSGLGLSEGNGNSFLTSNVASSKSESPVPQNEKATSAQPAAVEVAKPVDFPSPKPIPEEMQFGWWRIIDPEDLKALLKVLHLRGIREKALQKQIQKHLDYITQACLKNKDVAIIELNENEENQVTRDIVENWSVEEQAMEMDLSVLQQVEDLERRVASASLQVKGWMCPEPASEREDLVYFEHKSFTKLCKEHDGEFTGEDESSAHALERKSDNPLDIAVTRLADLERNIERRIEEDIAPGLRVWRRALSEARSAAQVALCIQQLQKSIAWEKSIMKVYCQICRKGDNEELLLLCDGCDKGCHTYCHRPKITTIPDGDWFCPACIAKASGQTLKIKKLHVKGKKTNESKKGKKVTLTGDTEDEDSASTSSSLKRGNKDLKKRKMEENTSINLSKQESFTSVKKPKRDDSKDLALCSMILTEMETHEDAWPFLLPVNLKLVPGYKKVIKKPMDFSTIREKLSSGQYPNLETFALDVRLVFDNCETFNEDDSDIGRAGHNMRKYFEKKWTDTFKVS
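BAZ2B 50 nM plus b-H3(5-23)K14Ac 50 nM, PBS pH 7.4/0.01% Tween-20, 30 min RT; compound added (max 110 uM), 30 min RT; streptavidin donor/Ni-chelate acceptor beads 10 ug/mL final, 20 min dark; AlphaScreen read.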
Six1-Eya2 inh = Six1/Eya2 interaction inhibition | AID 651725 | activity change, % (concentration not given with the values) | Q15475+O00167 | AlphaScreen GST-Six1/His-Eya2 binding, biochemical; stronger effect = lower value | 0.56% of 360,000 active; in the data active = activity change below about -65%; inconclusive = mostly about -30% to -63%; also: % is scaled to controls: 0 for no effect and ±100 for the full control effect
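Homogeneous AlphaScreen proximity assay pairing GST-Six1 with His-tagged Eya2 (added as 5X mix: 250 nM and 500 nM) in 50 mM Tris pH 8.0, 300 mM NaCl, 1 mM TCEP. Glutathione donor and nickel acceptor beads; 1 h, 37 °C, dark.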
* hit, by the source's call; ? = inconclusive; . = no result given; [ ] = dose if it differs, or a comment. Rows were chosen to be rich in hits. Some 10% of all compounds tested hit in one or more screens of this group. Unless noted, calls follow the shape of the dose curve; as a rule, active = well fitted inhibition curve with a large enough effect; inconclusive = small, poorly fitted or top-dose-only effect; inactive = no such curve, though single readings can be large or run the other way.

SMILES	JMJD2A Tudor inh	G9a block	CtBP-E1A blk	HP1b chromo inh	BAZ2B inh	Six1-Eya2 inh
COc1cc(C(=O)N2CCN(Cc3ccc4c(c3)OCO4)CC2)cc(OC)c1OC	0.891µM*	20µM*	3.6	?	79.4µM*	0.5
Cc1c(C)n(C)c2ccc(C(=O)NCc3cccs3)cc12	?	50.1µM*	-16.7	-6.8%	?	-20.4
Cc1ccccc1N(CC(=O)N/N=C/c1cc(C)n(-c2ccccc2C)c1C)S(C)(=O)=O	?	10µM*	-15.6	-3.0%	?	-26.3
CNc1nc(N)c(C(=O)C23CC4CC(CC(C4)C2)C3)s1	-35.0%	?	-23.5	-3.1%	?	-6.9
COc1cc(/C=c2\sc3nc(-c4ccncc4)nn3c2=O)ccc1OC(C)=O	.	?	.	.	-5.8%	.
COc1cccc(-c2coc3c(C)c4oc(=O)c(CC(=O)O)c(C)c4cc23)c1	-7.7%	-43.0%	-22.0	7.5%	9.2%	-11.7
CN(C(=O)COC(=O)c1ccc2c(c1)NC(=O)CS2)C1CCS(=O)(=O)C1 (stereo unspecified)	-5.3%	50.1µM*	0.9	15.9%	5.9%	2.8
O=C(O)CCC(=O)NCCn1c(-c2ccccc2)csc1=Nc1ccccc1	-15.9%	?	1.7	0.6%	?	1.2
Cc1ccccc1OCCCC(=O)Nc1ccc2c(c1)OCO2	-20.1%	20µM*	-8.5	6.8%	-9.3%	-5.5
CC(C)OC(=O)c1cccc(C(=O)O)n1	7.08µM*	2.51µM*	2.4	5.9%	?	-0.1
Cc1ccc(/C=C/C(=O)OCC(=O)NC(C)C)o1	-9.2%	44.7µM*	-0.5	6.0%	0.3%	-5.8
Cc1ccc(-c2nc3ccccc3n2C(C(=O)NC(C)(C)C)C2CC2)cc1 (stereo unspecified)	.	.	-2.2	.	.	-4.3
CCC1Sc2ccccc2N(CC(=O)NCc2ccc(C)cc2)C1=O (stereo unspecified)	-9.8%	7.1%[59 µM]	.	34.5%	2.5%	.
Cc1nc(-c2ccccc2)cn(O)c1=O	28.2µM*	?	.	6.3%	79.4µM*	6.9
COCCNC(=S)N(C)C1(c2ccccc2Cl)CCCCC1=O (stereo unspecified)	-2.8%	44.7µM*	0.0	27.3%	-12.9%	-0.8
COC(=O)c1nn2c(C(F)(F)F)cc(-c3ccc(Br)o3)nc2c1Br	-34.5%	44.7µM*	-12.2	-5.7%	8.2%	-16.4
Cc1cccc2c(N)c3c(nc12)CCCC3 (tested in a mixture with another compound)	-17.1%	.	-21.5	46.3%	-19.0%	-14.1
Cc1ccc(C(=O)Nc2nnc(S(=O)(=O)N3CCN(c4ccc(F)cc4)CC3)s2)cc1	?	17.8%	-11.3	22.7%	?	0.9
Cc1ccc2[nH]c(CSc3nnc(NC(=O)COc4ccccc4)s3)cc(=O)c2c1	-12.3%	-24.5%[59 µM]	.	24.6%[57 µM]	5.0%	.
CCOC(=O)C1(C)CCN1C(=O)c1cccs1 (stereo unspecified)	.	.	0.2	.	.	0.3
COc1cc(CN2CCN(c3cccc(C)c3C)CC2)cc(OC)c1O	1µM*	?	-12.5	-33.1%	50.1µM*	-18.2
c1ccc2c(c1)oc1c(NCCCn3ccnc3)ncnc12	-21.1%	3.5%[12.7 µM]	-1.4	26.6%	?	-12.4
CCOC(=O)c1cc(-c2ccccc2)n(-c2cccc(C(=O)N(CC)c3ccccc3)c2)c1C	?	?	.	-10.1%	10µM*	.
CNC(=O)c1ccc2nc(-c3ccco3)c(-c3ccco3)nc2c1	17.8µM*	.	.	17.8µM*	.	.
Cc1ccc(C)c(NC(=S)/C(=C(\[O-])c2ccc(OC(F)F)cc2)[n+]2ccccc2)c1	-7.7%	39.8µM*	-1.5	15.1%	?	7.9
SMILES	JMJD2A Tudor inh	G9a block	CtBP-E1A blk	HP1b chromo inh	BAZ2B inh	Six1-Eya2 inh
O=C(O)COc1cccc(/C=C2/SC(=S)N(Cc3ccccc3)C2=O)c1	50.1µM*	44.7µM*	-13.2	-35.6%	?	-22.6
CC(=O)Nc1ccc(-n2nnnc2SCC(=O)NC2CCCC2)cc1	-8.6%	-5.5%	0.2	1.8%	-2.2%	6.4
COc1cccc(/C=C2\SC(=S)N(CCCC(=O)N3CCCCC3)C2=O)c1	39.8µM*	25.1µM*	-8.7	?	11.2µM*	-1.1
O=C(NCC1OCCc2ccccc21)c1cc(COc2c(F)cccc2F)on1 (stereo unspecified)	13.3%	58.8%	15.6	40.3%	10.4%	4.7
COc1cc2oc(=O)cc(CN3CCOCC3)c2cc1Cl	.	.	-0.9	.	.	-4.8
Cc1ccc(OCC(=O)N(Cc2cccs2)C2CCS(=O)(=O)C2)cc1 (stereo unspecified)	8.2%	1.2%	5.1	22.5%	-8.6%	10.2
CC(C)Cn1cc(NC(=O)Nc2cccc(C(F)(F)F)c2)c2ccccc2c1=O	-31.7%	?	.	30.5%	8.5%[57.1 µM]	.
COc1ccc(NC(=O)Nc2nc3c(s2)CCCC3)cc1	-21.3%	79.4µM*	-0.2	12.5%	-9.9%	-15.0
CCOc1ccccc1/C=N/NC(=O)CSc1n[nH]c(=O)[nH]c1=O	-23.1%	-14.4%	.	17.4%	-7.5%	-5.2
Cc1cccc[n+]1CC(=O)/C=C1\N(C)c2ccccc2C1(C)C	2.6%	-13.2%	1.1	28.4%	-3.0%	1.5
COc1ccc(C(O)c2nc(-c3ccccc3)cs2)cc1 (stereo unspecified)	.	.	7.6	.	.	1.9
Cc1noc(C)c1C(=O)N1CCC[C@@]2(CCN(C(c3ccccc3)c3ccccc3)C2)C1	.	-4.9%[12.7 µM]	.	.	.	.
COCCNC(=S)N/N=C/c1ccc(N2CCOCC2)cc1	-24.3%	7.4%[59 µM]	3.2	31.1%	-38.5%	-1.3
CCCN(CCC)C(=O)c1nn(C)c2c1CSc1ccccc1-2	-4.3%	-5.2%[59 µM]	.	55.4%	-8.8%	.
Cc1nn(C(=O)COc2ccc(Cl)cc2)c(C)c1Sc1ccccc1	9.3%	-21.4%[59 µM]	.	53.4%	8.8%	.
O=C1c2ccccc2C(=O)N1CCOc1ccccc1Br	53.8%	115.6%	2.7	106.1%	25.1%	15.9
C=CCc1cccc2cc(C(=O)N3CCN(C(=O)c4ccccc4)CC3)c(=O)oc12	-15.5%	14.1µM*	-6.7	27.3%	?	-7.8
COc1ccc([N+](=O)[O-])cc1NC(=O)CSCc1ccccc1	-28.2%	-21.2%	0.6	-4.9%	2.4%	-4.4
O=C(C1CCN(S(=O)(=O)c2ccc(F)cc2)CC1)N1CC=C(c2ccccc2)CC1	-6.3%	14.1µM*	-14.4	19.8%	-3.3%	-4.7
